Experimental findings from PubChem BioAssay (NCI) are described below.

The panel holds about 83,000 compounds, 20% with a hit somewhere; the sample as a whole holds those more often.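 Compound tested at a single concentration for 48 hours in 96-well plates; a percent growth value below 10 was scored as active.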 Unmarked numbers belong to inactive results. Activity calls are given as the source filed them.

What all share (experiment): NCI-60 one-dose screen, 48 h (100 = growth as untreated, 0 = no growth, -100 = all killed)
Conditions in all cases: 10 µM unless noted

For experiment [1], the system named is T-47D breast.
Experiment [2] has as its system MDA-MB-435 melanoma.
Experiment [3] deals with SW-620 colon.
The test system of experiment [4] is MCF7 breast.
For experiment [5], the system named is HCT-116 colon.
In experiment [6] the test system is HCC-2998 colon.
Experiment [7] concerns KM12 colon.
The subject of experiment [8] is BT-549 breast.

Take `CCN(CC)CCCCNc1c2ccc(Cl)cc2nc2ccc(OC)cc12`: the growth in experiment [1] is -16.9% (active); in experiment [2], -89.2% (active); in experiment [3] it was -24.8% (active); in experiment [4], -30% (active); in experiment [5] it was -39.5% (active); in experiment [6], -78.6% (active). Besides, the growth in experiment [7] was -6.4% (active).
Take `CSc1ccc(-c2ccccc(=O)c2O)cc1`: the growth is 27% in experiment [1]; 29.7% in experiment [8]; 29.2% in experiment [3]; 15.8% in experiment [4]; 20% in experiment [5]; 44% in experiment [6]. In experiment [7], the growth was 23.1%.
Take `Nc1ccn(-c2ccc(Br)cc2)c(=O)n1`: the growth in experiment [1] was 202%; in experiment [2], 96.6%; in experiment [3] it was 98.8%; in experiment [4], 108%; in experiment [5] it was 102%; in experiment [6], 29.7%. Moreover, in experiment [7], the growth was 121%.
Turning to `O=C(COc1ccc(/C=C2\COc3ccccc3C2=O)cc1)Nc1nccs1`, the growth is 90% in experiment [1]; 105% in experiment [2]; 69.1% in experiment [3]; 15% in experiment [4]; 38.1% in experiment [5]; 168% in experiment [6]. In addition, the growth in experiment [7] was 43.3%.
For `O=C1NC(=Nc2ccc(O)cc2)S/C1=C\c1cccc(Cl)c1`, the growth in experiment [1] is 76%; in experiment [2] it was 2.14% (active); in experiment [3], 30.7%; in experiment [4], 18.6%; in experiment [5] it was 24.2%; in experiment [6] it was 83.8%. For the same compound, the growth in experiment [7] is 21.9%.
On to `Cn1ncc2c(=O)nc3c(-c4ccccc4)n[nH]n3c21`, for which the growth in experiment [1] was 95.6%; in experiment [2], 101%; in experiment [3], 107%; in experiment [4], 92.8%; in experiment [5], 97.6%; in experiment [6] it was 99.2%. In addition, in experiment [7], the growth was 113%.
In the case of `COc1ccc(SC2c3ccc(C)cc3Oc3nc(N)c(C#N)c(N)c32)cc1` (stereo not given), the growth in experiment [1] is -34.5% (active); in experiment [8] it was -72.9% (active); in experiment [3], -65.2% (active); in experiment [4], -48.6% (active); in experiment [5] it was -64.4% (active); in experiment [6], -78.9% (active). For the same compound, the growth in experiment [7] is 3.92% (active).
For `Cc1nc(/N=C(\N)NC(=O)Nc2cccc([N+](=O)[O-])c2)sc1C`, the growth is 80.8% in experiment [1]; 65.8% in experiment [8]; 40.1% in experiment [3]; 31.1% in experiment [4]; 71.1% in experiment [5]; 84.1% in experiment [6]. Besides, the growth in experiment [7] was 72.1%.
For `COc1ccc(CCNc2nc(SC)nc(-c3cccc([N+](=O)[O-])c3)c2C#N)cc1OC`, the growth is 79.3% in experiment [1]; 42.2% in experiment [8]; 92.9% in experiment [3]; 86.8% in experiment [4]; 82% in experiment [5]; 93.6% in experiment [6]. Also, the growth in experiment [7] is 99.1%.
With `O=Nc1c(O)c(Cl)cc2ccccc12`, the growth in experiment [1] was -4.57% (active); in experiment [2] it was 91.8%; in experiment [3], 46.2%; in experiment [4], 49.6%; in experiment [5], 31.5%; in experiment [6], 115%. Also, in experiment [7], the growth is 79.5%.
As for `CC(C)n1c(/C=C/[C@@H](O)C[C@@H](O)CC(=O)O)c(-c2ccc(F)cc2)c2ccccc21`, the growth in experiment [1] is 72.7%; in experiment [8] it was 60.6%; in experiment [3], 72.9%; in experiment [5], 22.1%; in experiment [6], 77.7%; in experiment [7] it was 87.5%.
In the case of `O=C(/C=C/c1ccccc1)c1ccc(O)c(CN2CCN(c3cc4c(cc3F)c(=O)c(C(=O)O)cn4C3CC3)CC2)c1`, the growth was 27.9% in experiment [1]; 28.2% in experiment [8]; 23.4% in experiment [3]; 8% (active) in experiment [4]; 3.95% (active) in experiment [5]; 41.2% in experiment [6]. For the same compound, in experiment [7], the growth was 31.8%.
Take `COc1cc2nc(N3CCCC3)nc(NCc3ccccc3)c2cc1OC`: the growth is 7.79% (active) in experiment [1]; 70.5% in experiment [8]; 55.9% in experiment [3]; 29.4% in experiment [4]; 28.2% in experiment [5]; 55.4% in experiment [6]. Moreover, the growth in experiment [7] is 96.3%.
Take `CSc1nc(NCCN2CCOCC2)c(C#N)c(-c2cccc([N+](=O)[O-])c2)n1`: the growth in experiment [1] was 96.8%; in experiment [2], 104%; in experiment [3] it was 99.8%; in experiment [4], 89.4%; in experiment [5], 98.8%; in experiment [6], 112%. Besides, the growth in experiment [7] was 98.7%.
For the compound `O=c1c2c3c(sc2nc(N/N=C/c2cn(-c4ccccc4)nc2-c2ccc(Cl)cc2)n1Cc1ccccc1)CCCC3`, the growth in experiment [1] is 105%; in experiment [8] it was 92.1%; in experiment [3], 107%; in experiment [4] it was 104%; in experiment [5], 90.3%; in experiment [7], 103%.
In the case of `O=C(CN(C(=O)Cn1c(=O)n2nnnc2c2ccccc21)c1ccccc1C(F)(F)F)Nc1ccc(C(F)(F)F)cc1`, the growth in experiment [1] was 101%; in experiment [2] it was 105%; in experiment [3] it was 105%; in experiment [4] it was 96.1%; in experiment [5] it was 95.5%; in experiment [6] it was 106%. Moreover, the growth in experiment [7] was 110%.
